Screening results: PubChem, several laboratories
PHOSPHO1 block – blocks human PHOSPHO1 phosphatase activity; recombinant PHOSPHO1, absorbance phosphatase assay; inhibition, % at 13.3 µM; 290,000 tested, 1.1% active; Q8TCT1; AID 1565; in the data active means inhibition above about 60%
Target sequence (Q8TCT1 whole entry, looked up): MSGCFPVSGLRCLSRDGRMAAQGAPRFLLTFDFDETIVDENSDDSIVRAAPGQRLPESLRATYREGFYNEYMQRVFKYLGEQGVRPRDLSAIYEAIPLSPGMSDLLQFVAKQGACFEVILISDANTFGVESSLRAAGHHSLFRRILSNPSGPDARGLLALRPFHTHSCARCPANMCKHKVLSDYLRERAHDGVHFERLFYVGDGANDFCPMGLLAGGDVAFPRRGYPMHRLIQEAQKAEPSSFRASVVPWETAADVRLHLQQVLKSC
Calb FLC – C. albicans growth modulation with fluconazole; C. albicans CaCi-2 (fluconazole-resistant clinical isolate) + fluconazole, Alamar Blue growth, 48 h; growth inhibition, % (concentration not given with the values); 300,000 tested, 0.57% active;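 active means growth inhibition above about 58% in most replicates, limit read from the data, passing the limit was not always enough; inconclusive means exactly half the replicates above a set limit; inactive means most replicates below a set limit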;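 further: all wells also contain fluconazole at 8 µg/ml as a sub-toxic cotreatment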
Cl transport mod – modulates chloride dependent transport by human KCC2; B-score of Tl+ flux slope (higher = more flux/activation; lower = inhibition) at 10 µM; KCC2 cells, thallium flux FluoZin-2 fluorescence; 190,000 tested, 2.2% active;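 active means thallium flux slope and its plate-corrected score both differing from the plate sample mean at a set confidence after two filtering rounds, in either direction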;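 further: slope of fluorescence scaled to starting intensity during 10 to 20 s after thallium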
H9c2 protect – protects H9c2 cardiomyocytes from peroxide injury; H2O2 injury protection, ATPLite, 2 h; AID 588492; protection from H2O2 cell death, % at 20 µM; 360,000 tested, 0.63% active;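 active means compounds giving at least 50% protection of heart cells from peroxide-induced death in the single-dose screen, raw or plate-pattern-corrected value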
Efflux pump inh – inhibitors of Candida antifungal efflux pumps expressed in yeast. inhibition, % at 10 µM. S. cerevisiae Candida pump triplex, Nile Red efflux. 330,000 tested, 0.44% active;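 active means plate passing quality check with inhibition over a set limit, or well fluorescence over plate mean plus 4 SD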;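 further: Nile Red retained in pooled yeast measured as flow cytometry median fluorescence; higher means more Nile Red kept so more efflux inhibition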
KCC2 secondary – confirmation of human KCC2 transport modulators | shares compounds with Cl transport mod | HEK293-KCC2, thallium flux, FluoZin2 fluorescence; active compounds read high | normalised thallium flux (F/F0 slope) at 10 µM | 3,700 tested, 15% active | AID 1713;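 active means thallium flux slope above the same plate's solvent-only control mean plus 3 SD; inconclusive means the two replicate wells disagree; inactive means no significant difference from solvent-only control wells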
KCC2 bumet counter – bumetanide-insensitive thallium flux in KCC2 cells with ouabain, counter-screen. shares compounds with Cl transport mod. normalized thallium flux at 10 µM. HEK293-KCC2 + bumetanide/ouabain, thallium flux FluoZin2; active compounds read high. 3,700 tested, 49% active;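 active means thallium entry rate above the same plate's blocked-transporter control wells by more than 3 SD; inconclusive means the two repeat wells disagree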;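 further: raw slope of fluorescence over initial fluorescence between 10 and 20 s after thallium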
KCC2 sec2 – confirmation of human KCC2 transport modulators; HEK293-KCC2, thallium flux FluoZin2 fluorescence; actives lie on both sides; F/F0 rise rate, 10–20 s post-thallium; AID 1715; normalized thallium flux at 10 µM; shares compounds with Cl transport mod; 3,700 tested, 23% active;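 active means thallium flux slope more than 3 SD above or below the plate's solvent-only control mean, mostly below; inconclusive means the two repeat wells disagreed; inactive means no significant shift from solvent-only controls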
HEK293 Tl flux – acts in parental HEK cells, KCC2 counter-screen; thallium flux rate (normalised fluorescence) at 10 µM; 3,700 tested, 46% active; shares compounds with Cl transport mod; HEK293 parental cells, thallium flux FluoZin2, ouabain; baseline-ratio fluorescence slope, 10–20 s after thallium;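 active means thallium flux rate significantly above the same plate's solvent-only control wells, beyond their mean plus 3 SD; inconclusive means the two replicate wells gave conflicting results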
KCC2 ouabain – KCC2 (human) modulation, ouabain retest. shares compounds with Cl transport mod. HEK293-KCC2, thallium flux FluoZin2 fluorescence; bidirectional: low = inhibitor, high = activator. raw Tl+ flux slope (below DMSO = inhibition, above = activation) at 10 µM. 3,700 tested, 48% active. AID 1717;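 active means thallium flux slope beyond 3 SD from same-plate DMSO control mean in most replicates, usually higher, sometimes lower; inconclusive means repeat tests gave conflicting results; inactive means no significant difference from controls in most replicates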;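 further: slope of initial-normalized fluorescence between seconds 10 and 20 after thallium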
HEK293 Tl flux2 – counter-screen for KCC2 modulators: effect in parental HEK293 cells. thallium flux FluoZin-2 fluorescence slope. thallium flux slope at 10 µM. shares compounds with Cl transport mod. 3,700 tested, 33% active;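 active means thallium flux slope above the same plate's solvent-control mean plus 3 SD in both duplicate wells; inconclusive means duplicate wells that disagreed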;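 further: run without ouabain in cells lacking the KCC2 cotransporter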
Of the large screens only hits and unclear results are named; the others gave an inactive call (follow-up assays come after a bar, where shown). A selection: hits, their analogues and other compounds. The true share with any hit is near 3.3%.

CCC(C)[C@H](NC(=O)OC(C)(C)C)C(=O)NCC1CCC(C(=O)N[C@@H](Cc2ccccc2)C(=O)O)CC1 (some centres undefined)	none (no result: PHOSPHO1 block, Cl transport mod)
COc1ccc([C@H]2Cc3cc(O)cc(O)c3C(=O)O2)cc1O	none (no result: PHOSPHO1 block, Calb FLC, Cl transport mod)
Cc1cccc(C(=O)NC2CCN(C(=S)NCc3ccco3)CC2)c1	none (no result: Cl transport mod)
Cc1cc(=O)oc2cc(NC(=O)C(C)Oc3cccc(Cl)c3)ccc12 (centres undefined)	none (no result: PHOSPHO1 block, Cl transport mod)
CCCc1cc2c(cc1S(=O)(=O)Nc1ccccc1)OCO2	none (no result: PHOSPHO1 block, Calb FLC, Cl transport mod, Efflux pump inh)
CCN(CC)C(=S)NC(=O)C12CC3CC(CC(C3)C1)C2	Cl transport mod 20 | KCC2 secondary inactive | KCC2 bumet counter 0.055 | KCC2 sec2 0.042 | HEK293 Tl flux 0.028 | KCC2 ouabain 0.043 | HEK293 Tl flux2 0.034
Cc1sc2nc(CSCC(=O)Nc3c(F)cccc3F)[nH]c(=O)c2c1C	none (no result: PHOSPHO1 block, Cl transport mod)
c1ccc(CSc2nnc(NC3=NCCCCC3)s2)cc1	none (no result: Cl transport mod) | KCC2 secondary inactive | KCC2 bumet counter inactive | KCC2 sec2 inactive | HEK293 Tl flux inactive | KCC2 ouabain 0.034 | HEK293 Tl flux2 inactive
CN1C(=O)/C(=C/c2cc3c(cc2Br)OCO3)NC1=S	Cl transport mod 7.1 | KCC2 secondary inconclusive | KCC2 bumet counter 0.023 | KCC2 sec2 inactive | HEK293 Tl flux 0.013 | KCC2 ouabain 0.031 | HEK293 Tl flux2 inactive
Cn1c(=S)[nH]c2c(c1=O)C(C)(C)Cc1ccccc1-2	Cl transport mod 83 | KCC2 secondary 0.066 | KCC2 bumet counter 0.12 | KCC2 sec2 0.084 | HEK293 Tl flux 0.096 | KCC2 ouabain 0.094 | HEK293 Tl flux2 0.091
C=CCn1c(SCCCc2ccccc2)nc2c1c(=O)[nH]c(=O)n2C	Cl transport mod -3.7 | KCC2 secondary inactive | KCC2 bumet counter inactive | KCC2 sec2 inactive | HEK293 Tl flux inconclusive | KCC2 ouabain inactive | HEK293 Tl flux2 inactive
Cc1ccc(CCNC(=O)c2ccc(CS(=O)(=O)Cc3ccccc3F)o2)cc1	Cl transport mod -6.8 | KCC2 secondary inactive | KCC2 bumet counter inconclusive | KCC2 sec2 inconclusive | HEK293 Tl flux inactive | KCC2 ouabain inactive | HEK293 Tl flux2 inactive
COc1ccc2[nH]c3c(NCCN4CCCCC4)ncnc3c2c1	Cl transport mod -5.21 | KCC2 secondary inactive | KCC2 bumet counter inactive | KCC2 sec2 inactive | HEK293 Tl flux inactive | KCC2 ouabain inactive | HEK293 Tl flux2 inactive
CC(=O)N(C(C)=O)c1ccc2c(c1)OCCO2	none (no result: PHOSPHO1 block, Calb FLC, Cl transport mod, Efflux pump inh)
COc1ccc(NC(=S)N/N=C2/CCCc3c(C)cc(C)cc32)cc1	none
O=C(NCc1ccccc1)c1cccc2c1C(=O)c1ccc(/C=C/c3ccccc3)cc1S2(=O)=O	none (no result: PHOSPHO1 block, Calb FLC, Cl transport mod)
Cc1cc(C(C)(C)C)ccc1OCCN1CCCC1	none (no result: Cl transport mod) | KCC2 secondary inactive | KCC2 bumet counter inactive | KCC2 sec2 inactive | HEK293 Tl flux inactive | KCC2 ouabain inactive | HEK293 Tl flux2 inconclusive
Cc1cccc(-c2nc3ccccc3c(=O)[nH]2)c1	none (no result: Cl transport mod)
Cn1c(Cc2c[nH]c3ccccc23)n[nH]c1=S	PHOSPHO1 block 89 (no result: Cl transport mod) | KCC2 secondary inactive | KCC2 bumet counter inactive | KCC2 sec2 inactive | HEK293 Tl flux inconclusive | KCC2 ouabain inconclusive | HEK293 Tl flux2 inactive
